From PubChem BioAssay (NCI)
Compounds without any hit were thinned out: in the full panel of roughly 79,000, 15% have a hit. The source made the active and inactive calls. Cut-off read from the data, not from the text of the source: active = growth inhibition above about 70%; inactive = the rest.

Assays:
[1] = NCI Yeast Anticancer Drug Screen. Data for the rad50 strain (AID 155);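 note: 0% = growth of vehicle-only cultures of the same strain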; settings: S. cerevisiae rad50 strain growth inhibition, active compounds read high
Summary of the method: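 Relative growth inhibition (compound vs vehicle) was measured in yeast with a defined repair-gene alteration.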

[2] = NCI Yeast Anticancer Drug Screen. Data for the mec2-1 strain (AID 157); settings: S. cerevisiae mec2-1 strain, active compounds read high
Summary of the method: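 Growth inhibition is read against vehicle-treated controls after compound exposure of the mec2-1 yeast strain, which is defective in DNA damage repair or cell cycle control.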

[3] = NCI Yeast Anticancer Drug Screen. Data for the sgs1 mgt1 strain (AID 161);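 note: 0% = growth of cultures given vehicle only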; settings: S. cerevisiae sgs1 mgt1 strain, active compounds read high
Summary of the method: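 This yeast growth screen uses a strain with defined DNA-repair lesions; compound-treated growth is compared with vehicle-treated growth.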

[4] = NCI Yeast Anticancer Drug Screen. Data for the cln2 rad14 strain (AID 165);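 note: 0% = growth equal to vehicle treated cultures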; settings: S. cerevisiae cln2 rad14 strain, active compounds read high
Summary of the method: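 Growth inhibition, relative to vehicle-treated controls, is the read-out. The test organism is a yeast strain with defined genetic alterations, cln2 rad14.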

[5] = NCI Yeast Anticancer Drug Screen. Data for the bub3 strain (AID 167); settings: S. cerevisiae bub3 mutant strain, active compounds read high
Summary of the method: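 Screening used yeast with an engineered genetic alteration affecting cell cycle control. Compound-exposed cultures were compared with vehicle cultures, and reduced growth was taken as inhibition.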

[6] = NCI Yeast Anticancer Drug Screen. Data for the mlh1 rad18 strain (AID 175); settings: S. cerevisiae mlh1 rad18 strain growth inhibition, active compounds read high
Summary of the method: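 Cells of a genetically altered yeast strain, deficient in DNA damage repair, were treated with compound. Their growth was then compared with that of vehicle-treated cultures to give inhibition.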

[7] = at 5.0 µM (retest, dose inferred, filed as 0.5)
[8] = at 50.0 µM (retest, dose inferred, filed as 5.0)

Measured: growth inhibition

FC(F)(F)c1cccc(COCCN2CCN(Cc3cccc(C(F)(F)F)c3)CC2)c1
inactive: [1]; [7] 36% | [2]; [7] 26% | [3]; [7] 46% | [4]; [7] 33% | [5]; [7] 29% | [6]; [7] 21%
active: [1]; [8] 98% | [1]; at 50.0 µM 97.7% | [2]; [8] 98% | [2]; at 50.0 µM 99.1% | [3]; [8] 99% | [3]; at 50.0 µM 99.1% | [4]; [8] 99% | [4]; at 50.0 µM 96.5% | [5]; [8] 98% | [5]; at 50.0 µM 98.2% | [6]; [8] 98% | [6]; at 50.0 µM 99%

N#CC(C#N)=C/C=C/c1c(Cl)cccc1Cl
inactive: [1]; [7] 7% | [1]; [8] 41% | [2]; [7] 15% | [2]; [8] 58% | [2]; at 50.0 µM 46.9% | [3]; [7] 11% | [3]; at 50.0 µM 58.9% | [4]; [7] 29% | [4]; [8] 68% | [5]; [7] 25% | [5]; at 50.0 µM 69.6% | [6]; [7] 8% | [6]; [8] 66% | [6]; at 50.0 µM 57.1%
active: [1]; at 50.0 µM 71.2% | [3]; [8] 78% | [4]; at 50.0 µM 76.8% | [5]; [8] 79%

Clc1nc(Cl)c(Cc2ccccc2)c(Cl)n1
active: [1]; [8] 97% | [1]; at 50.0 µM 91% | [2]; [8] 99% | [2]; at 50.0 µM 93.4% | [3]; [8] 100% | [3]; at 50.0 µM 90.7% | [4]; [8] 94% | [4]; at 50.0 µM 89.2% | [5]; [8] 99% | [5]; at 50.0 µM 87.2% | [6]; [7] 78% | [6]; [8] 97% | [6]; at 50.0 µM 88.5%
inactive: [1]; [7] 43% | [2]; [7] 50% | [3]; [7] 38% | [4]; [7] 34% | [5]; [7] 49%

COc1ccc2nccc(C(=O)CBr)c2c1
active: [1]; at 50.0 µM 92% | [2]; at 50.0 µM 93% | [3]; at 50.0 µM 97.4% | [5]; at 50.0 µM 97.2% | [6]; at 50.0 µM 96.6%
inactive: [1]; [7] 24% | [1]; [8] 23% | [2]; [7] 32% | [2]; [8] -5% | [3]; [7] 61% | [3]; [8] 20% | [4]; [7] -1% | [4]; [8] 10% | [4]; at 50.0 µM 31.3% | [5]; [7] 13% | [5]; [8] 34% | [6]; [7] 31% | [6]; [8] 37%
